High-throughput results from PubChem BioAssay.
DAX1 inh-1 = DAX1 (NR0B1) inhibitors on StAR promoter, primary screen, cell-based, luminescence, SF-1 (NR5A1), full-length DAX-1. HEK293T StAR-luciferase reporter, SF-1/DAX-1 repression relief. inhibition, % at 6.8 µM. 370,000 compounds, 1.1% hits. AID 652010, 2013;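 active = inhibition above the mean over all tested compounds plus 3 SD, cut at about 3.6% in these data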;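 also: higher inhibition means more luminescence from relief of DAX-1 repression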
ssDAF-12 act = S. stercoralis DAF-12 nuclear receptor activators, primary screen, cell-based, luminescence, HEK293, GRIP1 co-expression, lit1-tk-luc; HEK293 ssDAF-12/GRIP1 lit1-tk-luc reporter; % of 3 µM dafachronic acid response; activation, % at 6.8 µM; AID 652126, 2013; Nuclear hormone receptor DAF-12 (Strongyloides stercoralis); 370,000 compounds, 1% hits;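 active = activation above the mean over all tested compounds plus 3 SD, cut at about 0.9% in these data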
hcDAF-12 act = H. contortus DAF-12 nuclear receptor activators, primary screen, cell-based, luminescence, HEK293, lit1-tk-luc reporter | HEK293 hcDAF-12 lit1-tk-luc reporter; 0% DMSO, 100% Δ7-dafachronic acid | activation, % at 6.8 µM | 370,000 compounds, 1.4% hits | AID 652067, 2013;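 active = activation above the mean of all tested compounds plus 3 SD, cut at about 5.5% in these data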
hgDAF-12 ag = H. glycines DAF-12 receptor agonists, primary screen, cell-based, luminescence, HEK293, GAL4 fusion, UAS-luciferase; Nuclear hormone receptor DAF-12 (Heterodera glycines), GAL4 fusion; HEK293 GAL4-hgDAF12 UAS-luciferase reporter, agonist luminescence; normalized to butyrate control; activation, % at 6.8 µM; 370,000 compounds, 1.8% hits; AID 687014, 2013;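 active = activation above a cutoff set at the mean of all screened compounds plus 3 SD, cut at about 10% in these data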
DAX1 inh-2 = DAX1 (NR0B1) inhibitors, primary screen, cell-based, HEK293, Gal4-DAX1, luciferase luminescence; HEK293 Gal4-DAX1 luciferase reporter; inhibition, % at 6.75 µM; 340,000 compounds, 0.99% hits; AID 504766, 2011;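 active = inhibition above the mean over all tested compounds plus 3 SD, cut at about 4.2% in these data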;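 also: inhibition shows as a rise in luminescence from relieved DAX1 repression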
LXR ag = LXR agonists, Gal4 luciferase reporter, confirmation, counter-screen for hcDAF-12 agonist project, cell-based, luminescence, HEK293, H. contortus campaign | shares compounds with hcDAF-12 act | HEK293 Gal4-LXR tk-luc reporter, 24 h; normalized: DMSO 0%, positive control 100% | activation, % at 6.8 µM | 3,400 tested, under 10 active;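 active = mean percent activation of the reporter above a cutoff set as the average over tested compounds plus their standard deviation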
Target sequence (P55055 whole entry, looked up, the tested form may be a part): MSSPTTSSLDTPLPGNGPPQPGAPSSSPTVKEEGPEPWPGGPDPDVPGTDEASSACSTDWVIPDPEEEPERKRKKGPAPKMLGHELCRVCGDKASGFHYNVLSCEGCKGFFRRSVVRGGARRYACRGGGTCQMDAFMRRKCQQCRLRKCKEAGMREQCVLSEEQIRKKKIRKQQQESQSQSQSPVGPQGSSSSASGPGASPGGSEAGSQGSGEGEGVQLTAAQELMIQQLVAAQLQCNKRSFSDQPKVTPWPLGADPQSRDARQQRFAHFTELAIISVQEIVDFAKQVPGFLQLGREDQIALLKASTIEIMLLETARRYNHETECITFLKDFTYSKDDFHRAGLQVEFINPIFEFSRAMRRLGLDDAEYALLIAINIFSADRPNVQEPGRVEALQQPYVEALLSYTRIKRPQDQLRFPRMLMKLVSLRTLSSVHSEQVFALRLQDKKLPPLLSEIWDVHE
hcDAF12 ag = H. contortus DAF-12 receptor agonists, confirmation, cell-based, luminescence, HEK293, lit1-tk-luc, triplicate | shares compounds with hcDAF-12 act | HEK293 hcDAF-12 lit1-tk-luc reporter; % of Δ7-dafachronic acid response | activation, % at 6.8 µM | 3,400 compounds, 61% hits | AID 743032, 2013;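 active = mean activation across triplicate tests above the threshold derived from the earlier primary screen, cut at about 5.5% in these data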
Each line names hits and unclear results; the compound was inactive in the other large screens (follow-up assays come after a bar, where shown). In the library only some 4.1% were active in any assay of this set; here they are far more common.

O=C(NC1CCOc2ccccc21)C1CCCC1 (configuration not stated)	hcDAF-12 act 6.7 | LXR ag inactive | hcDAF12 ag inactive
Cn1ccsc1=NC(=O)c1ccc(OC(F)(F)F)cc1	hcDAF-12 act 8.2 | LXR ag inactive | hcDAF12 ag inactive
COc1ccc(C(=O)CN2Cc3ccccc3C2=N)cc1	ssDAF-12 act 2.1, hcDAF-12 act 17.6, hgDAF-12 ag 12.6 | LXR ag inactive | hcDAF12 ag 9.5
Cc1cccc(C)c1NC(=O)C1(C)CCC(=O)N1CCCn1ccnc1 (configuration not stated)	none (no result: DAX1 inh-2)
CCOC(=O)[C@]12CCCCC/C=C\1N(Cc1ccc(OC)cc1)C(=O)[C@H]2CC(=O)N1CCN(C(=O)c2ccco2)CC1	none (no result: DAX1 inh-2)
CCc1ccc(CN2CCCC(C(=O)Nc3ccccc3-c3ccc(OC)cc3)C2)o1 (configuration not stated)	none
O/C(=C\c1nc2ccccc2[nH]1)c1cccs1	ssDAF-12 act 1.0, hcDAF-12 act 8.5, hgDAF-12 ag 11.8 | LXR ag inactive | hcDAF12 ag 8.1
CN(C)c1ccc(N=Cc2nc(-c3ccccc3)oc2OC(=O)c2cccc(Br)c2)cc1	ssDAF-12 act 2.1, hcDAF-12 act 6.7 | LXR ag inactive | hcDAF12 ag inactive
CC(=O)Nc1csc2ccccc12	none
CCOC(=O)N/N=C/c1cc(C)n(-c2ccccc2)c1C	none
CCOC(=O)c1cc([N+](=O)[O-])c([N+](=O)[O-])cc1NC(C)=O	none
O=C(Cc1nc2ccccc2[nH]c1=O)c1ccccc1	ssDAF-12 act 1.2, hcDAF-12 act 8.1, hgDAF-12 ag 11 | LXR ag inactive | hcDAF12 ag 9.9
O=CN1Cc2[nH]c3ccccc3c2N(c2ccc(Cl)cc2)C1=O	ssDAF-12 act 1.1, hcDAF-12 act 7.0 | LXR ag inactive | hcDAF12 ag inactive
COC(=O)CC(=O)CSc1nc2c(cc1C#N)CCCCC2	hcDAF-12 act 10.4, hgDAF-12 ag 11.3 | LXR ag inactive | hcDAF12 ag inactive
Cc1ccc(Nc2nc(-c3cccnc3)cs2)cc1Cl	hcDAF-12 act 11.1 | LXR ag inactive | hcDAF12 ag 12.3
CC(=O)Nc1ccc(S(=O)(=O)C(C#N)c2nc3ccccc3nc2NCCN2CCOCC2)cc1 (configuration not stated)	none
COc1ccc(NC(C)=O)c(C)c1	none
Cc1ccn2cc(CSc3ccccc3)nc2c1	hcDAF-12 act 6.6, hgDAF-12 ag 11.8 | LXR ag inactive | hcDAF12 ag inactive
O=C(CC1CC2CCC1C2)N1CCN(S(=O)(=O)c2ccccc2F)CC1 (configuration not stated)	none
COc1cccc(Nc2nnc(SCc3nc4ccccc4s3)s2)c1	hcDAF-12 act 7.0 | LXR ag inactive | hcDAF12 ag 10.5
S=c1[nH]nc(Cc2cccc3ccccc23)o1	none
Cn1c(=O)c2c(nc(SCCN3CCOCC3)n2Cc2ccc(F)cc2)n(C)c1=O	hcDAF-12 act 7.8, DAX1 inh-2 4.4 | LXR ag inactive | hcDAF12 ag 7.5
CSCCC(c1nc2ccccc2[nH]1)n1c(-c2ccc(C)cc2)nc2ccccc21 (configuration not stated)	none (no result: DAX1 inh-2)
CCN(C)C(=O)CNc1nnnn1-c1ccccc1	none (no result: DAX1 inh-2)
Cc1nc2nc(-c3ccco3)nn2c(C)c1Cl	hcDAF-12 act 6.8 | LXR ag inactive | hcDAF12 ag inactive
O=C(Nc1ccc2ncccc2c1)c1ccccc1	none
